Laboratory results reported in PubChem BioAssay (NCATS).
Records with an inconclusive call do not appear. Calls of active or inactive are those of the source. Unless noted, calls follow the shape of the dose curve; as a rule, active = well fitted curve in the direction sought with a large enough effect; inconclusive = small, poorly fitted or top-dose-only effect, or another doubt; inactive = no such curve, though single readings can be large; an effect the other way counts as inactive or inconclusive.

Key:
[1] = qHTS to identify inhibitors of the type 1 interferon - major histocompatibility complex class I in skeletal muscle: primary screen against the NCATS LOPAC collection (AID 1347405); details: iHSKM muscle cells, IFN-b-induced MHC-I HiBiT luminescence, 24 h; series mostly up to 45.9 µM;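 also: lytic HiBiT luminescence reporting HLA-B protein level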; also: potency is read from the fitted curve at half-maximal effect
In short: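 Immortalized human C25cl48 myoblasts with HiBiT knocked into endogenous HLA-B*08:01 were stimulated with 4.0 ng/ml IFN-beta and given compounds in a 7-point, 1:4.3 titration from 46 uM final; after 24 hrs, lytic HiBiT luminescence was read.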

[2] = qHTS for inhibitors of adenylyl cyclases using a fission yeast platform: a pilot screen against the NCATS LOPAC library (AID 1347410); details: S. pombe CHP2027, fbp1-GFP fluorescence, 18 h; series mostly up to 57.5 µM
In short: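 Inhibition of GNAS-stimulated AC9 activity in S. pombe was inferred from derepression of a PKA-repressed fbp1-GFP reporter, measured as cytometric fluorescence after 18 h at 30C with compounds at up to 57 µM.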

[3] = Validation qHTS assay for inhibitors of Activation Induced Cytidine Deaminase (AID): UDG Counterscreen signal (AID 1347427); details: biochemical UDG counterscreen, fluorescence signal; series mostly up to 115 µM
In short: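 Counterscreen read of UDG activity (2 U/mL, 4/3x) in the FRET deamination format with AID (1 uM, 4/3x), DJC20/DJC23 substrates (250 nM, 4x), 4 h at room temperature. NaOH stop, fluorescence at 560 ex/665 em.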

[4] = Primary qHTS for inhibitors of La Crosse Virus (LACV) - induced cell death in SH-SY5Y cells (AID 1508616); details: SH-SY5Y LACV cytopathicity rescue, ATP luminescence, 6 d; series mostly up to 9.63 µM;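 also: top concentration of the series differs between compounds; higher means more rescue of cells from virus-induced death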
In short: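 Luminescent ATP readout (ATPLite 1step, 5 min room temperature) measured rescue from LACV-induced death after 6 days of infection at 0.01 MOI; normalized to infected DMSO wells and uninfected DMSO wells.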

[5] = biological target: Calcium and integrin-binding protein 1 (Homo sapiens) (UniProt Q99828); assay: Validation qHTS for Identification of Calcium Integrin Binding protein 1 (CIB1) Competitor (AID 1508618); details: CIB1-GST / FITC-alphaIIb peptide fluorescence polarization; series mostly up to 114 µM; also: potency is read from the fitted curve at half-maximal effect
Chain of Calcium and integrin-binding protein 1 (Homo sapiens) (Q99828 whole entry, looked up): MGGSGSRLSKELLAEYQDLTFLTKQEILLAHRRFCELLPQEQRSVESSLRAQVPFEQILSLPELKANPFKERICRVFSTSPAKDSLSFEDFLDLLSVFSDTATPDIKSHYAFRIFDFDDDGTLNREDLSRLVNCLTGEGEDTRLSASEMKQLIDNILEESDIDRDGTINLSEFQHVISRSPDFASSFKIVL
In short: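 CIB1-GST (1 uM final) in 5 mM HEPES pH 7.4, 125 mM NaCl, 5 mM CaCl2, 0.01% Tween20 was preincubated 15 min at room temperature with compound (up to 114 uM), then FITC-alphaIIb peptide (100 nM) added for 15 min; fluorescence polarization read.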

[6] = Counterscreen qHTS for small molecule stabilizers of the endoplasmic reticulum resident proteome: GLuc-NoTag assay (AID 1508627); details: Gaussia luciferase NoTag secretion counterscreen, luminescence, thapsigargin 100 nM for final 4 h; series mostly up to 76.4 µM;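 also: SH-SY5Y cells given compound then 100 nM thapsigargin to empty ER calcium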
In short: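 Luminescence of Gaussia luciferase secreted into the medium (coelenterazine, 0.07x final, unlysed cells) was the read-out. Human SH-SY5Y neuroblastoma cells constitutively secreting untagged GLuc received compound for 19 h, then 100 nM thapsigargin for 4 h.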

[7] = qHTS to identify inhibitors of the type 1 interferon - major histocompatibility complex class I in skeletal muscle: primary screen against the NCATS Pharmaceutical Collection (AID 1347407); details: human skeletal muscle cells, IFN-b-induced MHC-I HiBiT luminescence, 24 h; series mostly up to 92.2 µM;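 also: luminescence of HiBiT knocked into endogenous HLA-B as interferon-induced MHC class I level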
In short: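 A qHTS format is used: 8-point, 1:5 compound series with 46 uM top final concentration, applied alongside 4 ng/ml IFN-beta to HLA-B*08:01-HiBiT knock-in myoblasts. Luminescence is measured after 24 h treatment.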

[8] = biological target: Protein phosphatase 1D (Homo sapiens) (UniProt O15297); assay: RapidFire Mass Spectrometry qHTS Assay for Modulators of WT P53-Induced Phosphatase 1 (WIP1) (AID 1347424); details: WIP1 dephosphorylation of phosphopeptide, RapidFire MS; series mostly up to 128 µM;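 also: amount of dephosphorylated VEPPL-S-QETFS peptide product formed by WIP1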
Chain of Protein phosphatase 1D (Homo sapiens) (O15297 whole entry, looked up): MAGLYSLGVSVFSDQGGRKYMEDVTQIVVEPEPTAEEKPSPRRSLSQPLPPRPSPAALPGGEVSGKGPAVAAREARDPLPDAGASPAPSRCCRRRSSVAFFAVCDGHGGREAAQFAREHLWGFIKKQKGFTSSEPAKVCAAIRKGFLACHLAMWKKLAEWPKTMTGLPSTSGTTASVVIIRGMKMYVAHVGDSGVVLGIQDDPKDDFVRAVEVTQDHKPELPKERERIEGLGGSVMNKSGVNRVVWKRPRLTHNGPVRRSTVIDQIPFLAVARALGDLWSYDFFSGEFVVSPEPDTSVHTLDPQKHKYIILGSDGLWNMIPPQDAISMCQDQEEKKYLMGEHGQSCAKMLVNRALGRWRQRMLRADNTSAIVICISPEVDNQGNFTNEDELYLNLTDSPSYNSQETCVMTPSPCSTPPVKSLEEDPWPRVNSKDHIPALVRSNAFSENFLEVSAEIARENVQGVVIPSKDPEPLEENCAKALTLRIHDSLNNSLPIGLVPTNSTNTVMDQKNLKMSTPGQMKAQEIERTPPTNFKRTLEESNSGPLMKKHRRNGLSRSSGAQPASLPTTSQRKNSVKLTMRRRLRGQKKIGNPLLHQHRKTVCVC
In short: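 10 nM WIP1 + cpd, 1 h RT; + 2 uM VEPPL-pS-QETFS, 5 min RT; stop 0.5% formic acid; labelled product standard 1 uM; RapidFire MS. Buffer 50 mM Tris pH 7.5, 30 mM MgCl2, 1 mM TCEP.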

[9] = biological target: Protein phosphatase 1D (Homo sapiens) (UniProt O15297); assay: Rhodamine-PBP qHTS Assay for Modulators of WT P53-Induced Phosphatase 1 (WIP1) (AID 1347425); details: recombinant WIP1, Rhodamine-PBP phosphate fluorescence, real-time; series mostly up to 116 µM
In short: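 Read-out: Rhodamine-PBP fluorescence (ex 525/em 598 nm) for released Pi, read each minute for 11 min after adding 10 uM VEPPL-pS-QETFS; signal taken as f1 minus pre-substrate f0. Enzyme 5 nM WIP1 with 1 hr room-temperature compound preincubation.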

[10] = biological target: Calcium and integrin-binding protein 1 (Homo sapiens) (UniProt Q99828); assay: Primary qHTS for Identification of Calcium Integrin Binding Protein 1 (CIB1) Competitor (AID 1508620); details: CIB1-GST / FITC-alphaIIb peptide fluorescence polarization; series mostly up to 114 µM;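 also: GST tagged CIB1 binding a fluorescein labelled alphaIIb integrin peptide tracer; top concentration of the series differs between compounds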
In short: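 CIB1-GST (1 uM final) and compound incubated 15 min at room temperature before adding FITC-alphaIIb peptide tracer (100 nM final). Competition for binding read by fluorescence polarization (ex 480, em 540) after another 15 min at room temperature.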

[11] = biological target: Single-stranded DNA cytosine deaminase (Homo sapiens) (UniProt Q9GZX7); assay: Validation qHTS assay for inhibitors of Activation Induced Cytidine Deaminase (AID): AID signal (AID 1347429); details: Recombinant AID, FRET ssDNA deamination with UDG, fluorescence; series mostly up to 115 µM; also: potency is read from the fitted curve at half-maximal effect
Chain of Single-stranded DNA cytosine deaminase (Homo sapiens) (Q9GZX7 whole entry, looked up): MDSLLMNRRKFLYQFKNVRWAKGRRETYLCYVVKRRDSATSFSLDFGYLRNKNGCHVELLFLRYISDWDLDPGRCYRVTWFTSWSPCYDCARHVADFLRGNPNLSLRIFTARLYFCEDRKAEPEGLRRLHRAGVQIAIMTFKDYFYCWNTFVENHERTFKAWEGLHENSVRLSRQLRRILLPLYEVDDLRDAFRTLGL
In short: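 AID and UDG were combined and compounds added at final up to 114 uM, then DJC20/DJC23 FRET substrate was added for 4 hr at room temperature. NaOH was then added for 30 min before fluorescence was read at 540/590 nm.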

[12] = Primary qHTS for inhibitors of SARS-S pseudo-typed particle cell entry (AID 1479145; calls by dose curve; also: nearly all actives have a fitted effect of over 45% in size); details: SARS-S pseudotyped particle cell entry, luciferase reporter; series mostly up to 57.1 µM
[13] = Primary qHTS for Huh7 cytotoxicity: counterscreen for inhibitors of MERS-S pseudotyped particle cell entry (AID 1479147; calls by dose curve); details: cell viability read-out; series mostly up to 57.1 µM
[14] = Primary qHTS for inhibitors of MERS-S pseudo-typed particle cell entry (AID 1479149; calls by dose curve; also: nearly all actives have a fitted effect of over 60% in size); details: MERS-S pseudotyped particle entry, luciferase; series mostly up to 57.1 µM
[15] = Primary qHTS for Vero E6 cytotoxicity: counterscreen for inhibitors of SARS-S pseudo-typed particle cell entry (AID 1479150; calls by dose curve); details: cell viability; series mostly up to 57.1 µM
[16] = qHTS to identify inhibitors of the type 1 interferon - major histocompatibility complex class I in skeletal muscle: primary screen against the NCATS Mechanism Interrogation Plate v5.0 (MIPE) Libary (AID 1347411); details: iHSKM cells + IFN-b, HiBiT-tagged MHC-I luminescence, 24 h; series mostly up to 45.8 µM; also: nearly all actives have a fitted effect of over 65% in size
In short: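 Immortalized human C25cl48 myoblasts with HiBit knocked into endogenous HLA-B*08:01 were stimulated with 4.0 ng/ml IFN-beta and exposed to compounds (11-point 1:3 titration, top 46 uM final) for 24 hrs at 37 C; HiBiT lytic luminescence measured.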

[17] = Confirmatory qHTS for VERO E6 Cytotoxicity Assay: Counterscreen for SARS-CoV-2 CPE Assay (AID 1508605; calls by dose curve; also: nearly all actives have a fitted effect of over 60% in size); details: cell viability luminescence; series mostly up to 20 µM

Measured: Potency

NC(=O)CI
inactive: [1] | [2] | [3] | [4] | [5]

CCCC[N+]1(C)C2CC(OC(=O)[C@H](CO)c3ccccc3)CC1C1OC12 (some centres not stated)
inactive: [1] | [2] | [3] | [4] | [5]

O=C1/C(=C/c2ccccc2)C[C@@]2(O)[C@H]3Cc4ccc(O)c5c4[C@@]2(CCN3CC2CC2)[C@H]1O5
active: [1] 2 µM
inactive: [2] | [5]

CN(N=O)c1cc(O)ccc1O
inactive: [2] | [3]

NC(Cc1cc(O)c(O)cc1O)C(=O)O (configuration not stated)
active: [5] 35.5 µM
inactive: [1] | [2] | [3] | [4]

CCCN(CCC)[C@@H]1CCc2cccc(O)c2C1
inactive: [1] | [2] | [3] | [5]

CCCn1c(=O)c2[nH]c(C3CCCC3)nc2n(CCCOC(=O)c2ccc(S(=O)(=O)F)cc2)c1=O
inactive: [1] | [2] | [3] | [5]

CN1CCc2cccc(Cl)c2CC1
inactive: [1] | [2] | [3] | [5]

O=c1ccc2[nH]cc(C3=CCNCC3)c2[nH]1
inactive: [1] | [2] | [5]

COc1ccc2c(c1)C13CCCCC1C(C2)N(C)CC3 (configuration not stated)
inactive: [1] | [2] | [3] | [4] | [5] | [6]

C[N+]1(C)CCOC(O)(c2ccc(-c3ccc(C4(O)C[N+](C)(C)CCO4)cc3)cc2)C1 (configuration not stated)
inactive: [1] | [2] | [3] | [4] | [5]

OCc1cnc[nH]1
inactive: [1] | [2] | [3] | [5]

CC(C)(C)OC(=O)NC1[C@H]2CNC[C@@H]12 (some centres not stated)
inactive: [1] | [2] | [5]

C#CCN[C@H](C)Cc1ccccc1
inactive: [1] | [2] | [3] | [5]

O=S1(=O)N(CCN2CC=C(c3c[nH]c4cc(F)ccc34)CC2)c2cccc3c2N1CCC3
inactive: [1] | [2] | [3] | [5]

NNC(=O)c1ccc(O)cc1
inactive: [1] | [2] | [3] | [5]

CC(N)[C@H](O)c1ccc(O)c(O)c1 (some centres not stated)
inactive: [1] | [2] | [3] | [4] | [5]

CCCSP(=O)(OCC)SCCC
inactive: [7] | [8] | [9] | [10]

CCCN(CCC)C1CCc2cccc(O)c2C1 (configuration not stated)
inactive: [1] | [2] | [3] | [4] | [5]

CN1CC[C@@]2(C)c3cc(O)ccc3N(C)C12 (some centres not stated)
inactive: [1] | [2] | [5]
active: [11] 12.6 µM

C[C@@H]1O[C@H](C[N+](C)(C)C)CS1
inactive: [3] | [11]

N[C@@H](CCl)C(=O)O
inactive: [3] | [11]

C=CCN1CCc2cccc3c2[C@H]1Cc1ccc(O)c(O)c1-3
inactive: [3] | [11]

O=C/C=C/c1ccccc1
inactive: [12] | [13] | [14] | [15]

CCCCCCCCCCCCCC(=O)O[C@@H]1[C@@H](C)[C@@]2(O)[C@@H](C=C(CO)C[C@@]3(O)C(=O)C(C)=C[C@@H]23)C2C(C)(C)[C@@]21OC(C)=O (some centres not stated)
inactive: [2] | [3] | [11] | [4] | [5]

C=CCN1CC[C@]23c4c5ccc(O)c4O[C@@H]2/C(=N/N=C2\CC[C@@]4(O)C6Cc7ccc(O)c8c7[C@@]4(CCN6CC=C)[C@@H]2O8)CC[C@@]3(O)C1C5
inactive: [3] | [11]

COc1cc(C)[nH]c(=O)c1CNC(=O)c1c(C)n([C@H](C)C2CCOCC2)c2ccccc12
inactive: [16] | [10]

CN1CCC[C@@H]1Cc1c[nH]c2ccc(Nc3ncccc3[N+](=O)[O-])cc12
inactive: [2] | [5] | [10]

CCCN(CCC)CCc1c[nH]c2ccc(C(N)=O)cc12
inactive: [3] | [11] | [4]

O=c1c2ccccc2[se]n1-c1ccccc1
inactive: [3] | [11] | [17] | [4]
